From PubChem BioAssay
Active and inactive are the calls of the source.

Columns and labels:
[1] = optical density shifts of acrAB sulA E. coli – strain DRC41, OD650, 48 h, E. coli filamentation inducer project, primary screen (AID 1152); settings: higher = more signal, called active from +8 up or from −8 down;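 further: E. coli MC1000 strain DRC41 lacking acrAB efflux pump and sulA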
[2] = probe aLefty1 binding on compound microarray – biochemical, small-molecule microarray, 635/667 nm fluorescence, primary screen (AID 1153); settings: higher = more signal;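 further: score merges spot fluorescence with signal-to-noise ratio from the scanned slide images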
[3] = plasmodial surface anion channel blockers, osmotic lysis – cell-based, P. falciparum Indochina, OD700, 1 h, primary screen (AID 1154); settings: P. falciparum Indochina infected RBC osmotic lysis, higher = more signal, called active from +8 up or from −8 down
[4] = plasmodial surface anion channel blockers, osmotic lysis – cell-based, P. falciparum Indochina, OD700, 2 h, primary screen (AID 1155);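 further: lysis reports solute entry through the parasite surface anion channel PSAC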; settings: P. falciparum Indochina infected erythrocytes, higher = more signal, called active from +8 up or from −8 down
[5] = changes in parasitized red cell lysis, either direction – P. falciparum Indochina, OD700, 3 h, PSAC antagonist project, primary screen (AID 1156); settings: P. falciparum-infected erythrocytes, osmotic lysis, higher = more signal, called active from +8 up or from −8 down
[6] = plasmodial surface anion channel blockers, osmotic lysis – cell-based, P. falciparum Indochina, OD700, 18 h, primary screen (AID 1157); settings: P. falciparum Indochina infected erythrocytes, osmotic lysis OD700, 18 h; higher = more signal, called active from +8 up or from −8 down
[7] = S6 kinase pathway phospho-S6 level changes – cell-based, A549, cytoblot, luminescence, serum-stimulated, primary screen (AID 1158); settings: 5 h, higher = more signal;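 further: serum-stimulated A549 lung adenocarcinoma cells; signal is phosphorylated S6 detected by cytoblot immunostaining with HRP secondary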
[8] = molecular target: NADPH oxidase 2 (Homo sapiens) (UniProt P04839); assay: compounds shifting NOX2 Amplex Red fluorescence – cell-based, HEK293-NOX2, PMA-stimulated, NOX inhibitor project, primary screen (AID 1159); settings: 45 min, higher = more signal, called active from +8 up or from −8 down; further: test concentration not given here
Sequence of NADPH oxidase 2 (Homo sapiens) (P04839 whole entry, looked up): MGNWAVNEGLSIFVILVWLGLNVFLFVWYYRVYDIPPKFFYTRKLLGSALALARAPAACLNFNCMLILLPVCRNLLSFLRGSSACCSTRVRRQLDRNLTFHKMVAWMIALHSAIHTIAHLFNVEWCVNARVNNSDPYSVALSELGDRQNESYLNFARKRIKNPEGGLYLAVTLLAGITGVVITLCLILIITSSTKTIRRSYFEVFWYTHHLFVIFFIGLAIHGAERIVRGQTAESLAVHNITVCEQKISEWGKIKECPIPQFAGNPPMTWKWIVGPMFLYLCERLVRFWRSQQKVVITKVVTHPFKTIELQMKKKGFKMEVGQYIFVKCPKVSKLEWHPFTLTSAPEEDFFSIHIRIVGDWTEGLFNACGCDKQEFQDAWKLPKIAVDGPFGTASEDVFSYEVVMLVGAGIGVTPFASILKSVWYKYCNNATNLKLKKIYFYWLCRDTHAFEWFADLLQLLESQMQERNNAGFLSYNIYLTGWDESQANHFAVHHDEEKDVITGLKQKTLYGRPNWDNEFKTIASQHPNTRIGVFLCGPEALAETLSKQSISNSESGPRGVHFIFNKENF

[9] = molecular target: NADPH oxidase 4 (Homo sapiens) (UniProt Q9NPH5); assay: compounds shifting NOX4 Amplex Red fluorescence – cell-based, HEK293-NOX4, tetracycline-induced, NOX inhibitor project, primary screen (AID 1160); settings: HEK293-NOX4, Amplex Red H2O2 fluorescence, 45 min; higher = more signal, called active from +8 up or from −8 down
Sequence of NADPH oxidase 4 (Homo sapiens) (Q9NPH5 whole entry, looked up): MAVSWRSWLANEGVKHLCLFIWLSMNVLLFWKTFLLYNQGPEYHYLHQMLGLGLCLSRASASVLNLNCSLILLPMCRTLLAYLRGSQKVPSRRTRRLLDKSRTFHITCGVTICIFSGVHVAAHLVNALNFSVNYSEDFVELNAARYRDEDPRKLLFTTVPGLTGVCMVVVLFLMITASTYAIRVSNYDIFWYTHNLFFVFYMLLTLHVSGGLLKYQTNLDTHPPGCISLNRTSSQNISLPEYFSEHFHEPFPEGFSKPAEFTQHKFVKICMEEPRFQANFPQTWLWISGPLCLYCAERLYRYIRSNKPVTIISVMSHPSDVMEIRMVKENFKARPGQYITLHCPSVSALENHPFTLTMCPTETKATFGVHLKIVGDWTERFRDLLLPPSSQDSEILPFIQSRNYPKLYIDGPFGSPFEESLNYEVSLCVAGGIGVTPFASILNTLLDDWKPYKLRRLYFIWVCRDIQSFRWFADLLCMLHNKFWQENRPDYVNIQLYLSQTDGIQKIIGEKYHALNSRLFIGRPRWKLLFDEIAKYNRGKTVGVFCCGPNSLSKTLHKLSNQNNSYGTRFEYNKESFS

[10] = molecular target: NADPH oxidase 5 (Homo sapiens) (UniProt Q96PH1); assay: compounds shifting NOX5 Amplex Red fluorescence – cell-based, HEK293-NOX5, NOX inhibitor project, primary screen (AID 1161); settings: HEK293-NOX5, ionomycin, 45 min, higher = more signal
Sequence of NADPH oxidase 5 (Homo sapiens) (Q96PH1 whole entry, looked up): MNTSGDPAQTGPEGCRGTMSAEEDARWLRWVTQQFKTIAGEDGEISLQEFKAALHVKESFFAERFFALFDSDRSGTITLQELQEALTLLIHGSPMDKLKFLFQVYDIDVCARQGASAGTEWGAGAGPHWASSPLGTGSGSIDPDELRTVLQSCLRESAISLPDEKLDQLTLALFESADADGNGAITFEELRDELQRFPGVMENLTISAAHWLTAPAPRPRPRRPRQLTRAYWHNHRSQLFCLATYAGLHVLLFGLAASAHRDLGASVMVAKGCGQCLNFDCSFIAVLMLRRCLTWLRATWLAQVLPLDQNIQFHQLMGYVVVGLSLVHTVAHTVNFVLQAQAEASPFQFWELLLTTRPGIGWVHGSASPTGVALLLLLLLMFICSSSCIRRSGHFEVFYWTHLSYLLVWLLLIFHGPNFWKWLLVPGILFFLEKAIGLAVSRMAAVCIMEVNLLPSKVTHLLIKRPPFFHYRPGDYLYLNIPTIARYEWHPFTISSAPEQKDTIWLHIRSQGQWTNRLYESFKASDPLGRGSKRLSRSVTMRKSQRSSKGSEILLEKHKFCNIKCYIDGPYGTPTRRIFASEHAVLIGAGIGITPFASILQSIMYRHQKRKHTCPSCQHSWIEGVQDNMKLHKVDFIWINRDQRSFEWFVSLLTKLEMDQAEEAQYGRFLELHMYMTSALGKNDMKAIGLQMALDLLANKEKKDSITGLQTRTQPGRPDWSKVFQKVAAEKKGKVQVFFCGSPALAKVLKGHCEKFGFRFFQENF

[11] = compound effects on lung adenocarcinoma cell viability – A549, calcein-AM fluorescence, 48 h, basal, profiling panel (AID 1162); settings: higher = more signal; further: test concentration not given here
[12] = compound effects on differentiated 3T3-L1 adipocyte viability – cell-based, 3T3-L1 adipocytes, calcein-AM fluorescence, 48 h, basal, profiling panel (AID 1163); settings: 3T3-L1 adipocytes viability, higher = more signal; further: test concentration not given here
[13] = compound effects on hepatocellular carcinoma cell viability – HepG2, calcein-AM fluorescence, 48 h, basal, profiling panel (AID 1164); settings: higher = more signal; further: test concentration not given here
[14] = compound effects on multiple myeloma cell viability – MM1S, calcein-AM fluorescence, 48 h, basal, profiling panel (AID 1165); settings: higher = more signal;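 further: viability of MM1S multiple myeloma cells under basal unstimulated conditions; test concentration not given here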
[15] = calcein-AM signal in unstimulated myeloma cells – cell-based, calcein-AM fluorescence, 48 h, PK04 Diversity Set, profiling panel (AID 1166); settings: RPMI8226 myeloma viability, higher = more signal;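 further: cells grown under basal conditions without added stimulus; test concentration not given here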
[16] = JC-1 mitochondrial signal, unstimulated HepG2 cells – cell-based, JC-1 fluorescence, 24 h, 100 nL compound, profiling panel (AID 1167); settings: HepG2 mitochondrial potential, higher = more signal; further: test concentration not given here
[17] = JC-1 mitochondrial signal, unstimulated adipocytes – cell-based, JC-1 fluorescence, 3T3-L1 adipocytes, 24 h, 100 nL compound, profiling panel (AID 1168); settings: JC-1 mitochondrial fluorescence, higher = more signal, called active from +8 up or from −8 down; further: test concentration not given here
[18] = JC-1 mitochondrial signal, unstimulated myeloma cells – cell-based, JC-1 fluorescence, RPMI8226, 24 h, 100 nL compound, profiling panel (AID 1169); settings: JC-1 mitochondrial potential fluorescence, higher = more signal; further: test concentration not given here
[19] = JC-1 mitochondrial signal, unstimulated MM1S myeloma – cell-based, JC-1 fluorescence, 24 h, 100 nL compound, profiling panel (AID 1170); settings: MM1S mitochondrial potential, higher = more signal; further: test concentration not given here
[20] = resazurin metabolic signal in A549 cells – cell-based, resazurin fluorescence, 24 h, PK04 Diversity Set, profiling panel (AID 1171); settings: A549 viability, higher = more signal, called active from +8 up or from −8 down; further: test concentration not given here

Compound | z-score [1] | composite z-score [2] | z-score [3] | z-score [4] | z-score [5] | z-score [6] | z-score [7] | z-score [8] | z-score [9] | z-score [10] | z-score [11] | z-score [12] | z-score [13] | z-score [14] | z-score [15] | z-score [16] | z-score [17] | z-score [18] | z-score [19] | z-score [20]
COc1cc2c(cc1OC)CN(C(=O)[C@H]1[C@@H]3C(=O)O[C@@H](c4ccccc4)[C@@H](c4ccccc4)N3[C@@H](c3ccc(O)cc3)[C@]13C(=O)Nc1ccc(C#CC4(O)CCCCCC4)cc13)CC2 | -0.287 (inactive) | 1.76 | 0.621 (inactive) | 1.23 (inactive) | 0.89 (inactive) | 0.737 (inactive) | 0.48 | 1.79 (inactive) | -0.239 (inactive) | 1.02 | 0.273 | -0.0218 | -0.155 | -0.369 | -0.66 | -1.37 | -0.263 (inactive) | -0.34 | 0.432 | 1.24 (inactive)
C=CCOC(=O)[C@@H]1[C@H]2C(=O)O[C@H](c3ccccc3)[C@H](c3ccccc3)N2[C@H](c2ccc(OCCOC(=O)[C@H]3C[C@H]4C(=O)N5CCC[C@H]5C(=O)N4[C@H]3c3ccc(O)cc3)cc2)[C@@]12C(=O)Nc1ccccc12 | 2.34 (inactive) | 0.244 | 3.21 (inactive) | 0.288 (inactive) | -2.79 (inactive) | -1.39 (inactive) | 0.557 | 1.56 (inactive) | 0.0128 (inactive) | 2.16 | 0.17 | 1.25 | -1.06 | -0.222 | -0.931 | -1.16 | 0.597 (inactive) | -0.674 | -0.393 | -0.0653 (inactive)
C=CCC(OC(C)=O)[C@@H]1[C@@H](N(Cc2ccc(-c3ccccc3)cc2)C(=O)c2ccc(C)cc2)c2cc(OCCCO)ccc2N1C(=O)c1ccc(-c2ccccc2)cc1 (stereo not given in full) | 2.2 (inactive) | -0.0583 | 0.267 (inactive) | -0.576 (inactive) | -1.07 (inactive) | -0.888 (inactive) | 1.05 | -0.366 (inactive) | 0.639 (inactive) | 1.05 | 3.37 | 0.626 | 1.87 | -0.732 | 0.887 | 4.05 | 1 (inactive) | -0.454 | 1.22 | 2.47 (inactive)
COc1cccc([C@@H]2[C@@H](C)CC[C@H]3C(=O)N4[C@H](c5cccc(OC)c5)[C@@H](C)CC[C@H]4C(=O)N23)c1 | -0.0799 (inactive) | -0.234 | -0.0074 (inactive) | -0.69 (inactive) | -1.21 (inactive) | -0.987 (inactive) | 3.15 | 0.181 (inactive) | 0.349 (inactive) | 0.796 | 2.04 | 0.512 | 0.761 | 0.656 | 1.34 | 1.51 | 0.891 (inactive) | -0.395 | 1.13 | 1.51 (inactive)
C=C[C@H](OC)[C@@H](OC(=O)Nc1ccc(SC)cc1)c1ccc(OC)c(O)c1 | 2 (inactive) | 0.0004 | 18.9 (active) | 2.11 (inactive) | -0.454 (inactive) | -1.02 (inactive) | 0.738 | -2.57 (inactive) | -1.35 (inactive) | -0.943 | 1.73 | 0.182 | 0.907 | 0.898 | 0.524 | 0.163 | 1.15 (inactive) | 0.412 | 0.761 | 0.595 (inactive)
CCC(=O)[C@]12O[C@@]3([C@@H]4C(=O)OCC[C@@H]41)N(CC)C(C)=C(C(=O)OC)[C@@H](c1ccccc1)N3C2=O | 0.362 (inactive) | -0.29 | 0.91 (inactive) | -0.071 (inactive) | -1.35 (inactive) | -1.08 (inactive) | 0.815 | 1.5 (inactive) | -1.36 (inactive) | 0.922 | 0.569 | 1.77 | 0.0496 | -0.868 | -1.8 | 0.684 | 0.112 (inactive) | -0.537 | 0.541 | -0.257 (inactive)
Cc1ccc(N2C(=O)c3ccccc3[C@@H](C(=O)NCC(F)(F)F)[C@@H]2c2ccc(CO)cc2)nc1 | 0.734 (inactive) | -0.0099 | 1.32 (inactive) | 0.422 (inactive) | 0.827 (inactive) | 0.38 (inactive) | 0.189 | 1.22 (inactive) | 0.32 (inactive) | -0.914 | 0.312 | 0.603 | 0.471 | 0.0049 | 0.51 | 1.04 | 0.884 (inactive) | -0.223 | 0.0421 | 0.547 (inactive)
COC(=O)[C@H]1[C@@H]2COc3ccccc3[C@H]2N[C@H]1C(=O)OC | 0.896 (inactive) | -0.0046 | 0.262 (inactive) | -0.122 (inactive) | -0.406 (inactive) | -0.21 (inactive) | 0.12 | -2.88 (inactive) | 0.28 (inactive) | -1.9 | 0.0306 | 0.0308 | 0.648 | -1.29 | -0.347 | 0.321 | -0.819 (inactive) | 0.195 | -0.975 | -0.124 (inactive)
